Measurements from ChEMBL document CHEMBL3988442, “University of Dundee, Small-Polar-MMV Screening Library” (2021).
For some assays here: Entries with a potency or affinity are not part of this list.

How the values were obtained:
Parameters in all cases: scale not given: direction of the effect not stated beside the values
[1] = biological target: Protein translocase subunit SecA (Escherichia coli (strain K12)) (UniProt P10408); test: Assay to Identify E. coli SecA ATPase Inhibitors; assay type: functional; details: 30 µM
Sequence of Protein translocase subunit SecA (Escherichia coli (strain K12)) (P10408 whole entry): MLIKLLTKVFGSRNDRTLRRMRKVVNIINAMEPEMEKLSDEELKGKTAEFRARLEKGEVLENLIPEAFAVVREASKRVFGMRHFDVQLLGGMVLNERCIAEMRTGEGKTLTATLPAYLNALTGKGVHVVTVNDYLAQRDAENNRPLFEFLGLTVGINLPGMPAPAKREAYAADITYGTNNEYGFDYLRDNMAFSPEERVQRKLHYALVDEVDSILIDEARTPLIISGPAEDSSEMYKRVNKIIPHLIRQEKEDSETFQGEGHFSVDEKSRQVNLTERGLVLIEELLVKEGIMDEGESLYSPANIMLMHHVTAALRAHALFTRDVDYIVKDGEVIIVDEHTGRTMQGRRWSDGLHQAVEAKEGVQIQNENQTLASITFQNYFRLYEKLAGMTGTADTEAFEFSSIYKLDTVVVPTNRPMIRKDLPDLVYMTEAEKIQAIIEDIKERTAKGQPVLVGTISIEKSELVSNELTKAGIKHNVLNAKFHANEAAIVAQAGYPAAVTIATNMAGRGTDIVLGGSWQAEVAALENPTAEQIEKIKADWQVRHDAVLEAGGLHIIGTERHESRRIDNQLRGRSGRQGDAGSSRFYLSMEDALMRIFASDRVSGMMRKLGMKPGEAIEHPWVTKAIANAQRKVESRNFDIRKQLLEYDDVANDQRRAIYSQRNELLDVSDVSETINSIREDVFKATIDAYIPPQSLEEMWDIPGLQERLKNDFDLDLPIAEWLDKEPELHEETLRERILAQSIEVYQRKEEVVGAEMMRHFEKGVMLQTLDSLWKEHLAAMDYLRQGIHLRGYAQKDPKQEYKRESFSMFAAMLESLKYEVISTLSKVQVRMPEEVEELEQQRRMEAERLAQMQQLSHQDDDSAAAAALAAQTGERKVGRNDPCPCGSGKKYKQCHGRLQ

[2] = biological target: T1, Ubiquitin-activating enzyme e1, putative (Leishmania donovani (strain BPK282A1)) (UniProt E9BSI1); test: Leishmania donovani Ubiquitin Activating Enzyme (LdE1); assay type: functional; details: 30 µM
T1 sequence (whole entry): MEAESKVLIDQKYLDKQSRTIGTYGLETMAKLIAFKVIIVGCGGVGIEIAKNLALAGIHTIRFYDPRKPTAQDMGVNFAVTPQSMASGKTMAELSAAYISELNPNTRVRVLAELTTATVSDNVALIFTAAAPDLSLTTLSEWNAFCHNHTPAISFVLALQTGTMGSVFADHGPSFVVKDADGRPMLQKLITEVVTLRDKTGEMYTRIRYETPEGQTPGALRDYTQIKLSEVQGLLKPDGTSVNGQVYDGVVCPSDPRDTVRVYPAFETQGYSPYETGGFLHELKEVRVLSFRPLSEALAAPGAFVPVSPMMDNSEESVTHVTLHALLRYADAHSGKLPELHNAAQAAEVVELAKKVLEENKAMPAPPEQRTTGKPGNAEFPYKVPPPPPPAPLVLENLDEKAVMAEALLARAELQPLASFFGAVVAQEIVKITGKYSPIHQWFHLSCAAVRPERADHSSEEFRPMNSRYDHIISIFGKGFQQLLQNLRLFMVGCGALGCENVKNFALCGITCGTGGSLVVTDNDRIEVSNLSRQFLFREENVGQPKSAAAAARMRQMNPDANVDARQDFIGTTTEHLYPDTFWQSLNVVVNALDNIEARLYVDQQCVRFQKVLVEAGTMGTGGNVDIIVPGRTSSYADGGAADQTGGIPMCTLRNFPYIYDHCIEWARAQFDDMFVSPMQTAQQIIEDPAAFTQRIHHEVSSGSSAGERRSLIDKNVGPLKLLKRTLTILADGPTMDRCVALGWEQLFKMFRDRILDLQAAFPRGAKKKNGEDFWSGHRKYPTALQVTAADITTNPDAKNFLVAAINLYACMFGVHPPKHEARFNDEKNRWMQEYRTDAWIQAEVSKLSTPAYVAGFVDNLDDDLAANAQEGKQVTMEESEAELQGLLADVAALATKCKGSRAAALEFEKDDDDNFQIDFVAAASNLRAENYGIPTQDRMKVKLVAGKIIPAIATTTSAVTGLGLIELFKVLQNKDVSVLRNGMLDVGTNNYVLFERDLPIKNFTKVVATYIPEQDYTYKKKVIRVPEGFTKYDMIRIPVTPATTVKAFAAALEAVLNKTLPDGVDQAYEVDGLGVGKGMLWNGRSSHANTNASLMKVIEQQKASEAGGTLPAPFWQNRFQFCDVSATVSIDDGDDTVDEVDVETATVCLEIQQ

[3] = biological target: AMP-activated protein kinase, AMPK (Homo sapiens) (UniProt P54646+O43741+P54619+Q9UGJ0+Q9Y478+Q13131+Q9UGI9); test: AMP-dependent Kinase enzyme assay. An in vitro enzyme assay that detects ADP turnover that is directly proportional to AMPK activity. This uses naive AMPK that is activated during the assay with MK-8722; assay type: functional; details: 30 µM
[4] = biological target: Sialic acid-binding Ig-like lectin 9 (Homo sapiens) (UniProt Q9Y336); test: Hs-Siglec9 ALPHAscreen SOP 20170721; details: 10 µM
Sequence of Sialic acid-binding Ig-like lectin 9 (Homo sapiens) (Q9Y336 whole entry): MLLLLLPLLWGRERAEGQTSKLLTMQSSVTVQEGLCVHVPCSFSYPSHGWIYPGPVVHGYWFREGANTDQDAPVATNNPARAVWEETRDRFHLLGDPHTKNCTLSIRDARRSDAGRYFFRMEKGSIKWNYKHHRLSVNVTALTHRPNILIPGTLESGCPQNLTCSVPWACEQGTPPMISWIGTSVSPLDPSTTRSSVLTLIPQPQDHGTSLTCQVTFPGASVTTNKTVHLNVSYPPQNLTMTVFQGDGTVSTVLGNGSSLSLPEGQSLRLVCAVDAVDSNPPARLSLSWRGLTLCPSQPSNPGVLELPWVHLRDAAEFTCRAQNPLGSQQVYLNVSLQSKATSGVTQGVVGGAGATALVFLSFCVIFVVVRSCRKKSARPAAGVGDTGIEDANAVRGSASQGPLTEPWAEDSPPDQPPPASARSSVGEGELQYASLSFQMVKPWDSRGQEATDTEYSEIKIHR

[5] = tested on: Trypanosoma cruzi; test: Trypanosoma cruzi phosphomannomutase and mannose-1-phosphate guanylyltransferase assay; assay type: functional; details: 10 µM
[6] = biological target: T2, Arginase-2, mitochondrial (Homo sapiens) (UniProt P78540); test: in vitro enzyme assay to detect the production of urea directly proportional to the activity of Arginase II; assay type: functional; details: 33.3 µM; note: in the data most compounds retested in dose-response had high values
T2 sequence (whole entry): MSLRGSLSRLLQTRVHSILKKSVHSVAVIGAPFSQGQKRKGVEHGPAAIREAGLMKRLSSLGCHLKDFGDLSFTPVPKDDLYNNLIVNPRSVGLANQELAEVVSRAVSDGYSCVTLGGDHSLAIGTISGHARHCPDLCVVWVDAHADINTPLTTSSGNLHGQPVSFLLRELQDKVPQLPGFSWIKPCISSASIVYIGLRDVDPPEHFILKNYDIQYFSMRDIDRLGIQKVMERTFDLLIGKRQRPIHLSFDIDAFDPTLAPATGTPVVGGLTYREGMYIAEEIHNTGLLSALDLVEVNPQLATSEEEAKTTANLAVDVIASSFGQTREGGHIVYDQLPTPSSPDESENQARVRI

[7] = biological target: T3, Proteasome subunit beta (Trypanosoma cruzi) (UniProt O96673); test: Trypanosoma cruzi proteasome chymotrypsin-like activity (TcProtChymo) assay.; note: in the data most compounds retested in dose-response had high values; assay type: functional; details: 9.37 µM
T3 sequence (whole entry): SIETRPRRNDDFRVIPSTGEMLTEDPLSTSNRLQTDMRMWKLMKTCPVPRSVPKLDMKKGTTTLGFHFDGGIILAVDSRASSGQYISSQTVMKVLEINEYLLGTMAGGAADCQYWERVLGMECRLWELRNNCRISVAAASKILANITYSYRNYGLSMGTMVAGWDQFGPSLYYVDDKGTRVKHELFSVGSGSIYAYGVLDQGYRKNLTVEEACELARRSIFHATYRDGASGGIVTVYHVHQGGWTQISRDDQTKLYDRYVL

[8] = species: Homo sapiens; test: To identify inhibition of the IFN signalling (Jak-Stat) pathway via expression of an eGFP reporter gene under the control of an IFN-stimulated response element (ISRE) containing MxA promoter.; assay type: functional; details: 30 µM
[9] = biological target: T4, Tyrosyl-tRNA synthetase, putative (Trypanosoma cruzi (strain CL Brener)) (UniProt Q4DSP6); test: Trypanosoma cruzi tyrosyl tRNA synthetase (TcYRS) _High Tyrosine SOP; assay type: functional; details: 30 µM; note: in the data most compounds retested in dose-response had high values
T4 sequence (whole entry): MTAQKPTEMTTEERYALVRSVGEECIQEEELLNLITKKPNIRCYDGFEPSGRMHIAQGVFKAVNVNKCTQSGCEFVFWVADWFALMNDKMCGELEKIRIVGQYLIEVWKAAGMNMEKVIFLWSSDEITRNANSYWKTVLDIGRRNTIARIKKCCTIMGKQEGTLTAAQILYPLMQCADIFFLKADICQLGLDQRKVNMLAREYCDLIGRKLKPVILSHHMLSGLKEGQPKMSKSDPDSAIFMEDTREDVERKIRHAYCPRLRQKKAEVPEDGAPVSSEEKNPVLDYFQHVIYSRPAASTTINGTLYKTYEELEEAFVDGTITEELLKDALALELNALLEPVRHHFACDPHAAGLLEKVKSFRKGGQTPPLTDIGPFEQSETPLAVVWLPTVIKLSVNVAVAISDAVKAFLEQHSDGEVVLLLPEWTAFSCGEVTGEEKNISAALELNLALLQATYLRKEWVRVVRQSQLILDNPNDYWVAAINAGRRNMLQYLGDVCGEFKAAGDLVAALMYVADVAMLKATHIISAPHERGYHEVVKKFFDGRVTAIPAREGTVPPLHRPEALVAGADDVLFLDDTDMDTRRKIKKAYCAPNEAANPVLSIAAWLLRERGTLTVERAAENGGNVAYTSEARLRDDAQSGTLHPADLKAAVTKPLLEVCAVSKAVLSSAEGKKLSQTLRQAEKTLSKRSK

[10] = biological target: T4, Tyrosyl-tRNA synthetase, putative (Trypanosoma cruzi (strain CL Brener)); test: Trypanosoma cruzi tyrosyl tRNA synthetase (TcYRS) SOP; assay type: functional; details: 30 µM
[11] = biological target: Chromo domain-containing protein 1 (Saccharomyces cerevisiae (strain ATCC 204508 / S288c) (Baker's yeast)) (UniProt P32657); test: ScCHD-1 Enzyme Inhibition Assay; assay type: functional; details: 30 µM; note: in the data most compounds retested in dose-response had high values
Sequence of Chromo domain-containing protein 1 (Saccharomyces cerevisiae (strain ATCC 204508 / S288c) (Baker's yeast)) (P32657 whole entry, the tested form may be a part): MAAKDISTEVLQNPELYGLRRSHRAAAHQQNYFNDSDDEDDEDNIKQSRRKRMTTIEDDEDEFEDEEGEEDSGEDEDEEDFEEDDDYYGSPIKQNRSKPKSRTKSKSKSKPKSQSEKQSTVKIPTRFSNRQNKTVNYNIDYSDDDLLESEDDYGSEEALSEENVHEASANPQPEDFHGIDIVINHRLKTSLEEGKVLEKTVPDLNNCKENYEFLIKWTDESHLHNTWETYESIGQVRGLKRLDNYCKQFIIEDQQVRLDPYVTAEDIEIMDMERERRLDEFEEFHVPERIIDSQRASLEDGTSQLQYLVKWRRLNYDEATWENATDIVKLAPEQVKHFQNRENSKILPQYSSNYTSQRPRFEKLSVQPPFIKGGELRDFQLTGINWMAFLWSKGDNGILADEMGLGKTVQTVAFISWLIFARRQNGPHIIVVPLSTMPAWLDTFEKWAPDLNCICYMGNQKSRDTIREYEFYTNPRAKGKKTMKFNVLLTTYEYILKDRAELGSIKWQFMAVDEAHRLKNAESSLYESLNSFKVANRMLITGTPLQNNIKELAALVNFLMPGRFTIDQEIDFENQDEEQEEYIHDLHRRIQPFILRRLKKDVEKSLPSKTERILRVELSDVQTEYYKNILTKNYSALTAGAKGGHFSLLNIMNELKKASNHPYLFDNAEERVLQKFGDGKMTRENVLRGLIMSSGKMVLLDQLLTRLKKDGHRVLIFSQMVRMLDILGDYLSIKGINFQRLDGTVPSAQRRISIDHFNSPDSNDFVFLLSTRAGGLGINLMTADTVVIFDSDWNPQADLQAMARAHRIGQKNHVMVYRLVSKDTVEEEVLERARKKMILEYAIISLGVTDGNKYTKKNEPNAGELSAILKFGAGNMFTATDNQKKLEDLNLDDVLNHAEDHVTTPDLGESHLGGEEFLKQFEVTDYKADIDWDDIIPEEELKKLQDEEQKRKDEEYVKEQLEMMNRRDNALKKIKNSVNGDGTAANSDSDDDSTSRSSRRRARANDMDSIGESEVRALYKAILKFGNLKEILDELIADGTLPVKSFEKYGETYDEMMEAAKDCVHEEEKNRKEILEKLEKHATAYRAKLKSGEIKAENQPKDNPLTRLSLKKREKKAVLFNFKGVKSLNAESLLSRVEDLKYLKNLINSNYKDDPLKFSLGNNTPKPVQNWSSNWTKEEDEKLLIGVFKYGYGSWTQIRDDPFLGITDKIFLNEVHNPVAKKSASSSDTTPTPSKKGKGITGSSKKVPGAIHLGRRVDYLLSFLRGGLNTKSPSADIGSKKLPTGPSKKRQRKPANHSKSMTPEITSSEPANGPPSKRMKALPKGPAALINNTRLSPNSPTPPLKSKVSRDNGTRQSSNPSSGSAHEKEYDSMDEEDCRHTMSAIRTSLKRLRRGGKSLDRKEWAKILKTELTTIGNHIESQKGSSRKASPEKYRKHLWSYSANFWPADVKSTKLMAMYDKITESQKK

SMILES	Percent Effect [1] [%]	Percent Effect [2] [%]	Percent Effect [3] [%]	Percent Effect [4] [%]	Percent Effect [5] [%]	Percent Effect [6] [%]	Percent Effect [7] [%]	Percent Effect [8] [%]	Percent Effect [9] [%]	Percent Effect [10] [%]	Percent Effect [11] [%]
CC(CN1CCCC1)C(=O)N1CCC(c2nccn2CC2CC2)CC1 (centres undefined)	-4.31	13.5	-3.47	27.7	10.2	2.86	16.2	5.41	7.94	21.9	-11.2
COc1ccc(CCNC(=O)C2CCC(Cn3cnnn3)CC2)cc1 (centres undefined)	-1.81	1.33	15.9	3.74	-1.38	-5.81	5.18	-2.49	5.29	2.56	-1.04
CN(Cc1ccsc1)C(=O)c1cccc(F)c1	-5.35	20.8	1.32	3.27	-2.06	-1.07	5.74	9.71	3.88	19.5	-9.1
Cc1ccccc1C(=O)N1CCOC2(CNCCOC2)C1 (centres undefined)	-0.256	2.7	-1.58	2.44	-2.51	-1.43	17.8	11.5	1.59	9.76	-3.15
O=C(CCNc1ncccn1)NCCc1ccn(-c2ccccc2)n1	-3.96	21.5	-1.83	-7.45	4.82	0.215	15.4	-2.32	6.25	20.2	-24.6
COc1ccccc1OCc1cc(C(=O)N2CC=CC2C(C)C)n[nH]1 (centres undefined)	0.254	1.39	-2.81	9.42	2.82	8.83	11.9	-13.9	5.26	7.69	-2.27
COc1ccc(-c2nnc(SCC(=O)NCC(C)C)[nH]2)c(OC)c1	-5.51	18.4	1.07	-1.8	4.97	4.73	15.8	12.1	3.19	18.2	-1.07
Cc1cc(C)c(CNC(=O)C2CCCN(c3cnccn3)C2)c(=O)[nH]1 (centres undefined)	-3.46	10.5	-6.83	10.1	-4.13	-1.53	11.5	-8.19	-0.49	-12.2	-5.39
O=S1(=O)CCN(Cc2cccnc2)[C@H]2CCN(c3ncccn3)CC[C@H]21	-8.77	-2.7	-0.0275	20.3	-3.91	-0.417	-2.62	16.4	3.96	-1.22	0.188
CCOCC(O)CN1CCN(C(=O)c2ccnc(N(C)C)c2)CC1 (centres undefined)	-2.11	2.7	-5.93	13.5	5.99	1.43	0	-4.49	1.59	7.32	-3.55
CNc1nc2c(s1)C(c1c(F)cccc1Cl)CC(=O)N2 (centres undefined)	-1.81	13.2	-308	1.93	4.58	-4.73	6.81	-0.412	2.13	2.6	22.5
CC(C)C(=O)N1CCN(C(=O)CCc2nnc(-c3ccccc3)o2)CC1	-1.03	5.06	-0.0997	0.624	-4.06	4.94	0.901	16.1	3.45	8.86	-7.27
Cc1cc(F)ccc1CN1CCC(O)(CN2CCCCC2)C1 (centres undefined)	-6.21	5.33	-7.83	3.56	-1.46	-1.04	19.2	-1.85	4.92	8.64	-4.93
Cc1noc(C(C)C)c1C(=O)NS(=O)(=O)c1ccc(Cl)cc1	-5.93	2.63	7.93	1.74	3.8	0	17.9	9.23	6.38	7.79	3.02
CCNc1cc2c(nn1)CCN(C(=O)CC1CCCCC1)C2	-8.49	12.7	0.0974	9.47	1.42	3.04	-0.0819	-11.3	16.3	8.86	-8.44
c1ccc(CN2CC[C@@H]3O[C@H](COCc4ccncc4)CC[C@@H]32)nc1	-0.0418	10.7	-4.7	-5.18	-8.46	5.83	9.07	-4.23	4.25	8.97	-2.83
Cc1nccc(C2CN(Cc3cc[nH]n3)CCO2)n1 (centres undefined)	-1.51	1.35	9.42	3.04	-1.98	-1.16	4.84	-10.9	0	3.9	-12.4
CN(Cc1cnn(C)c1)C(=O)NCc1nnc2n1CCC2	-4.33	10.1	2.17	6.31	4.06	1.52	-0.901	3.9	5.42	8.86	-6.73
O=C(c1ccn[nH]1)N1CCCC(n2cncn2)C1 (centres undefined)	-7.58	11.4	-2.36	4.37	-0.718	0.645	12.9	6.04	2.08	15.2	-14.9
